The whole screen tested about 2,100 compounds, of which about 760 (36%) were called active. A selection follows. Values without a mark were called inactive.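 How the source made its calls: active means thallium-flux fluorescence traces judged by eye to show enhanced or reduced glutamate response, manual score 1 or -1, so both directions (some results past the limit were not filed as active); inactive means the rest, including fluorescent or raised-baseline compounds.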
Assay: thallium influx changes without GIRK channels – cell-based, HEK-293 rmGlu8, no GIRK, thallium flux, counter-screen for GIRK activator project, confirmation (AID 623868);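 further: extra codes mark interference with 3 for fluorescent and 4 for baseline rise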
Conditions: thallium flux fluorescence, at 10 µM, actives lie on both sides, codes: 1 enhancer, -1 blocker, 0 none, thallium stimulus containing EC20 glutamate

Structure (SMILES) | manual score
Cc1ccccc1-c1nc(CN2CCC(C(=O)NCCCN3CC(C)CC(C)C3)CC2)c(C)o1 (centres undefined) | 0
O=C(NN=C(Cc1ccccc1)Cc1ccccc1)c1ccc(F)cc1 | 0
CC(C)N=c1scc(-c2cccs2)n1/N=C/c1ccc(O)c(O)c1O | 0
C=C(C)CNC(=S)Nc1nc2c(cc1C(=O)OCC)CCCC2 | 1 (active)
COC(=O)c1ccccc1NC(=S)NC(=O)COc1ccc(C)cc1 | 0
Cc1ccc(C(=O)CC(=O)COc2ccc(Cl)cc2)cc1 | 0
Cn1c(-c2ccc(-c3ccccc3)cc2)c[nH]c1=S | 0
Cc1cc(O)c(C(C[N+](=O)[O-])c2ccc(Cl)cc2Cl)c(=O)o1 (centres undefined) | 0
COc1ccc(N/C(C)=C2/C(=O)C(=O)N(CCO)C2c2ccc(Br)cc2)cc1 (centres undefined) | 0
Cc1cc(C(=O)CSc2nnc(-c3ccncc3)n2-c2ccccc2)c(C)n1C | 0
O=c1c2cccnc2[nH]c(=S)n1CCCN1CCN(c2ccc(F)cc2)CC1 | 1 (active)
COc1ccc(-n2ncc3c(NCc4cccs4)ncnc32)cc1 | 0
CCc1c(C)c(C#N)c2nc3ccccc3n2c1NCc1ccco1 | -1 (active)
CCCCN(C)C1=CC2=CC(=C(C#N)C#N)CCC2CC1 (centres undefined) | 3
CCOC(=O)Cc1csc(NC(=S)NC(=O)c2ccccc2C)n1 | 1 (active)
O=C1CC(c2ccncc2)c2cc3c(cc2N1)OCCO3 (centres undefined) | 0
CCC(=O)n1nc(-c2cccnc2)nc1NCc1ccc(OC)cc1 | -1 (active)
OCCCN=c1cc(-c2ccccc2)oc2ccc(Cl)cc12 | -0.5
S=c1[nH]nc(-c2cc3ccccc3o2)n1Cc1ccccc1 | 1 (active)
CC(=O)c1ccc(OC(=O)N(c2ccccc2)c2ccccc2)cc1 | 0
CC1(C)Cc2c(sc3[nH]c(=S)n(Cc4ccco4)c(=O)c23)CO1 | 1 (active)
C=C(C)C1CC=C(C)/C(=N/NC(=O)COc2cccc(C)c2)C1 (centres undefined) | 0

Structure (SMILES) | manual score
O=C(Nc1nnc(-c2ccccc2Cl)o1)c1nc2ccccc2s1 | 1 (active)
O=[n+]1cc(-c2ccccc2)n([O-])c2c1CCC2 | 0
Oc1c(N=Nc2ccccn2)ccc2ccccc12 | 1 (active)
Cc1[nH]n2c(=O)cc(C(C)(C)C)nc2c1-c1ccccc1 | 1 (active)
Cc1cc(NC(=O)c2c(F)cccc2Cl)n(-c2nc3ccccc3[nH]2)n1 | 0
Cc1oc(-c2ccccc2)nc1CS(=O)CC(=O)O (centres undefined) | 1 (active)
O=c1c2cc(N3CCOCC3)ccc2[nH]c(=S)n1Cc1ccc(Cl)cc1 | 0
CC1=NN(c2ccccc2)C(=O)/C1=C\c1c(C)[nH]n(-c2ccccc2)c1=O | 0
O=C(CCc1nc(-c2ccccc2F)no1)NCCN1CCN(Cc2ccccc2)CC1 | 0
CCn1c(O)c(N=NC2=NC(=O)CS2)c2cc(C)ccc21 | 1 (active)
CCNS(=O)(=O)c1cc(S(C)(=O)=O)ccc1Cl | 0
CC(=O)c1c(C)[nH]c(C(=O)CSc2ncnc3sc(-c4ccccc4)cc23)c1C | 1 (active)
O=C(NC(=S)N1CCCCC1)c1cccs1 | 1 (active)
Cc1[nH]n(-c2ccc(F)cc2)c(=O)c1/C=N/c1sc2c(c1C#N)CCCC2 | 3
COc1ccc(CNCCC(c2ccc(F)cc2)c2ccc(OC)cc2)cc1 (centres undefined) | 0
Cc1ccc(C)c(NC(=S)c2nc3ccccc3s2)c1 | 1 (active)
Cc1ccccc1NC(=S)NC(=O)c1cc(-c2ccccc2)nc2ccccc12 | 1 (active)
CC12CCC(C(=O)N(CSC(=S)N/N=C\c3ccccc3)C1=O)C2(C)C (centres undefined) | 1 (active)
C1CCC2(CC1)OCC1(CO2)COC2(CCCCC2)OC1 | 0
Cn1c(C(=O)OC(C(=O)NC2CCCCC2)c2ccncc2)cc2sccc21 (centres undefined) | 0
CCOC(=O)c1ccc(CNCc2ccc(Br)cc2)cc1 | 0
O=C(N/N=C/c1c(Cl)cccc1Cl)c1cccc(F)c1 | 0

Structure (SMILES) | manual score
O=C(NC(=S)N(CCCCO)C1CCCCC1)c1sc2ccccc2c1Cl | 1 (active)
CC1CCCCN1Cc1nc2c(c(=O)n(C)c(=O)n2C)n1CCc1ccccc1 (centres undefined) | 0
CCc1cc(C(=O)NNC(=S)Nc2ccccc2C)cs1 | 1 (active)
CCOc1ccc(-c2nnc(NC(=O)c3ccc(OCC(C)C)c(OC)c3)o2)cc1 | 1 (active)
CCSc1nnc(NC(=O)CC)s1 | 0
Cc1ccc(NC(=O)CSC(N)=O)cc1Cl | 0
Fc1ccc(NC(=S)NN=C2CCCCCC2)cc1 | 1 (active)
O=C1c2ccccc2C(Nc2ccc3c(c2)OCCO3)N1Cc1ccccc1 (centres undefined) | 0
O=C(O)c1cnc(-c2ccccc2)nc1Sc1ccccc1Cl | 0
CC(C)Oc1ccc(C2CC(=O)N(c3ccccc3)C2=O)cc1 (centres undefined) | 0
CN(C)CCNC(=O)c1ccc2c(c1)N(Cc1ccc(F)cc1)CCS2 | 0
Cc1ccccc1C(=O)Nc1ccc2nc3n(c(=O)c2c1)CCC3 | 0
COc1cc(NC(=O)c2ccc(C)cc2)c(OC)cc1NC(=O)CN1CCCCC1 | 0
O=C(NC(=S)Nc1ccccc1Cl)c1csnn1 | 1 (active)
N#CC1=C(N)Oc2n[nH]c(-c3cccs3)c2C1c1ccco1 (centres undefined) | 3
C/C(=N/NC(=O)c1ccncc1)c1cc2ccc(O)cc2oc1=O | 0
Cc1ccc(N2C(=S)N=C(Nc3ccccc3C)C23CCOC(C)(C)C3)cc1 (centres undefined) | 1 (active)
CC(C)OCCCn1c(=S)[nH]c2cc3c(cc2c1=O)OCO3 | 1 (active)
S=C(Nc1ccccc1Oc1ccccc1)Nc1cccc(Cl)c1Cl | 1 (active)
CCCC(=O)Nc1ccc(NC(=O)C23CC4CC(CC(C4)C2)C3)cn1 | 0
CCCCOc1ccccc1C1C(C(=O)OC)=C(C)N(C)C(C)=C1C(=O)OC | 0
C=CCNC(=S)NNC(=O)COc1ccc(Cl)cc1Cl | 0.5

Structure (SMILES) | manual score
COc1ccc(OC)c(-c2c3cc(O)c(=O)cc-3oc3cc(O)c(O)cc23)c1 | 0
CCCOC(=O)c1ccc(-c2c(C)noc2-c2ccc(OC)cc2O)o1 | -1 (active)
Cc1ccc(N(C(=O)CCC(=O)Nc2cc(C)on2)C(C(=O)NC2CCCC2)c2cccs2)cc1 (centres undefined) | 0
Fc1ccc(-c2nnc3ccc(N4CCc5ccccc5C4)nn23)cc1 | 0
Cc1cccc(NC(=S)NC(=O)c2cccs2)n1 | 1 (active)
Cc1cccn2c(=O)c3cc(C#N)c(=NC(=O)c4cccnc4)n(CC4CCCO4)c3nc12 (centres undefined) | 3
CCOC(=O)C1=C(C)NC2=C(C(=O)C(C(=O)OCC)C(c3cccc(OC)c3)C2)C1c1ccccn1 (centres undefined) | -0.5
S=C(N/N=C/c1ccccc1)N1CCOCC1 | 1 (active)
Cc1ccc(NC(=O)COC(=O)/C=C/c2ccco2)cc1S(=O)(=O)N(C)C | 0
CCC(CC)c1nnc(NC(=O)c2ccc3ccccc3n2)s1 | 1 (active)
CCOC(=O)C(CC)Sc1nnc2cc(C)c3ccccc3n12 (centres undefined) | -1 (active)
CCN1C(=O)/C(=C/c2ccc(C)s2)NC1=S | 0.5
O=C(Nc1nc(=O)c2ccccc2s1)c1ccc(F)cc1 | 1 (active)
CCCc1cc(-c2n[nH]c(=S)n2CC(C)C)cs1 | 1 (active)
Cc1ccccc1CNS(=O)(=O)c1ccc2c(c1)OCCO2 | 0
CCOc1cc(C)nc(N2CCN(C3CCCCC3)CC2)n1 | 0
CCOc1ccc(NC(=O)Nc2cccs2)cc1 | 0
Cc1cccc2c1nc(-c1ccccc1)n1cnnc21 | 0
COc1ccccc1C(=O)NC(=S)NNC(=O)c1sc2ccccc2c1Cl | 1 (active)
CC1CCC(n2c(=S)[nH]c3ccccc3c2=O)CC1 (centres undefined) | 1 (active)
CCOC(=O)c1oc2nc(C(C)C)c3c(c2c1N)CC(C)(C)OC3 | 0
CC(=O)c1sc(NC(=O)c2cc(-c3ccccc3)nn2-c2ccccc2)nc1C | 0

Structure (SMILES) | manual score
Clc1ccc(CSc2ncn(-c3ccccc3)n2)cc1 | 0
CCOC(=O)c1cc2n(c1N)-c1ccccc1C2=O | 3
CCN(c1ccccc1)S(=O)(=O)c1ccc(NC(=S)NC(=O)c2ccc(Br)o2)cc1 | 1 (active)
Cc1ccc(CSc2nc3ccncc3[nH]2)cc1 | 0
O=C(Nc1ccc(F)cc1)c1cccnc1N1CCOCC1 | 0
O=C(CSc1nc(-c2ccccc2)cc(C(F)(F)F)n1)NCCN1CCOCC1 | 0
O=C(Nc1nnc(-c2ccccc2Cl)o1)c1ccc(S(=O)(=O)N2CCCCCC2)cc1 | 1 (active)
COC(=O)c1ccc(N2C(=O)CC(Sc3n[nH]c(C)n3)C2=O)cc1 (centres undefined) | 0
CCC(NC(=O)c1ccccc1O)c1ccccc1 (centres undefined) | 0
CC(=O)Oc1ccc2c(c1)Oc1cc(OC(C)=O)ccc1C21OC(=O)c2ccccc21 | 3
CSc1nc(N2CCOCC2)c2c(c1C#N)CC(C)(C)OC2 | 0
Cc1cc(NC(=O)CSc2nc3ccccc3c(=O)n2Cc2ccccc2)no1 | 0
COc1ccc(/C=C2\SC(=O)NC2=S)cc1OC | 1 (active)
CC(C)c1ccc2occ(-c3nn[nH]n3)c(=O)c2c1 | 0
CC(C)COn1c(=S)[nH]c2ccccc2c1=O | 1 (active)
CCCSc1nc(C)nc2c1c(=O)n(C)c(=O)n2C | 0
Cc1ccc2oc(-c3cccc(NC(=S)NC(=O)c4cccs4)c3)nc2c1 | 1 (active)
CCOC(=O)c1c(NC(=O)CSc2nnc(-c3ccncc3)n2Cc2ccco2)sc(C(C)=O)c1C | -1 (active)
CCN(CC)CCCNC(=O)c1cc(-c2ccc(Cl)c(Cl)c2)on1 | 0
O=C(C1CCN(S(=O)(=O)c2cccc3cccnc23)CC1)N1CC=C(c2ccccc2)CC1 | -1 (active)
CCCCCCc1cc2cc(-c3nnc(-c4cc(OC)c(OC)c(OC)c4)o3)c(=O)oc2cc1O | 3
